Counter-ions that a name gives are not always drawn. ± gives the standard deviation of the averaged measurements.

What all share (assay): growth (OD600 after 10 h); higher = more growth (less inhibition)
Test [1] deals with E. coli TESEC Alr+ wild-type control. The settings on record: compound 0.1 mM; raw OD600 reference: median of DMSO wells 0.241, cell-free background 0.041. How it is done: (§1)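 TESEC Mtb Alr E. coli, or the Alr+ wild-type control, in 384-well plates with Prestwick library compounds at 0.1 mM and 1% DMSO, across arabinose induction levels of 1E3 to 1E7 nM. Growth is read as OD600 after 10 h at 37 °C in triplicate biological replicates.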

The test system of test [2] is E. coli TESEC Mtb Alr. To be noted: compound 0.1 mM. As to the method:
as §1

For test [3], the system named is E. coli TESEC Mtb Asd. To be noted: compound 0.1 mM. As to the method:
(§2)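 TESEC E. coli strains in which the native enzyme is deleted and replaced by arabinose-inducible Mtb Asd, DapB, CysH or TrpD, each grown in its selective medium. Strains were screened against the Prestwick library at 0.1 mM and 1% DMSO in 384-well format at low and high arabinose induction. Growth is read as OD600 after 10 h in triplicate.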

The subject of test [4] is E. coli TESEC Mtb DapB. The settings on record: compound 0.1 mM. As to the method: as §2
The test system of test [5] is E. coli TESEC Alr+ wild-type control. To be noted: compound 0.1 mM; raw OD600 reference: median of DMSO wells 0.49, cell-free background 0.052. As to the method: (§3)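 TESEC Mtb Alr E. coli (ΔaraC ΔtolC ΔentC Δalr ΔdadX, arabinose-inducible Mtb Alr) or the Alr+ wild-type control strain, grown in defined M9-fructose medium without D-alanine in 96-well plates with Prestwick library compounds at 0.1 mM and 1% DMSO. Low Alr induction is 0.1 µM arabinose and high induction is 10 mM arabinose.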

The subject of test [6] is E. coli TESEC Mtb Alr. The settings on record: compound 0.1 mM. As to the method:
as §3
The source holds these as a separate data set.

[7] abbreviates: arabinose 1000 nM, raw OD600 reference: median of DMSO wells 0.294, cell-free background 0.041.
[8] abbreviates: arabinose 10000 nM, raw OD600 reference: median of DMSO wells 0.264, cell-free background 0.041.
[9] abbreviates: arabinose 100000 nM, raw OD600 reference: median of DMSO wells 0.201, cell-free background 0.041.
The mark [10] stands for this setting: arabinose 1000000 nM, raw OD600 reference: median of DMSO wells 0.193, cell-free background 0.041.
[11] abbreviates: arabinose 10000000 nM, raw OD600 reference: median of DMSO wells 0.146, cell-free background 0.041.
Setting [12] is: arabinose induction (level): High, raw OD600 reference: median of DMSO wells 0.331, cell-free background 0.041.
[13] abbreviates: arabinose induction (level): Low, raw OD600 reference: median of DMSO wells 0.417, cell-free background 0.041.
Where [14] appears, read: arabinose induction (level): High, raw OD600 reference: median of DMSO wells […], cell-free background 0.041.
[15] abbreviates: arabinose induction (level): Low, raw OD600 reference: median of DMSO wells 0.227, cell-free background 0.041.
Setting [16] is: arabinose 100 nM, raw OD600 reference: median of DMSO wells 0.413, cell-free background 0.052.
[17] abbreviates: arabinose 10000000 nM, raw OD600 reference: median of DMSO wells […], cell-free background 0.052.

Take `CN1CCC(=C2c3ccccc3Sc3ccccc32)CC1` [Pimethixene maleate]: the growth in test [1] came to 0.0726 ± 0.0016; in test [2] (setting [7]) it was 0.0585 ± 0.013; in test [2] (setting [8]), 0.0419 ± 0.00051; in test [2] (setting [9]) it was 0.0556 ± 0.0055; in test [2] (setting [10]) it was 0.0414 ± 0.00026; in test [2] (setting [11]) it was 0.05003 ± 0.00025. The growth was determined as 0.118 ± 0.028 in test [3] (setting [12]); 0.161 ± 0.0073 in test [3] (setting [13]); 0.15 ± 0.011 in test [4] (setting [14]); 0.223 ± 0.069 in test [4] (setting [15]); 0.0544 ± 0.0021 in test [5]; 0.362 ± 0.078 in test [6] (setting [16]). The molecule further came in with a growth in test [6] (setting [17]) of 0.0659 ± 0.0097.

`CC1CC(OC(=O)c2ccccc2O)CC(C)(C)C1` (configuration not stated) [Homosalate]: the growth in test [1] is 0.248 ± 0.0027; in test [2] (setting [7]) it was 0.3 ± 0.005; in test [2] (setting [8]), 0.263 ± 0.019; in test [2] (setting [9]), 0.199 ± 0.03; in test [2] (setting [10]), 0.18 ± 0.0023; in test [2] (setting [11]) it was 0.15 ± 0.0039. Further, the growth in test [3] (setting [12]) was 0.202 ± 0.011; in test [3] (setting [13]), 0.332 ± 0.052; in test [4] (setting [14]), 0.194 ± 0.018; in test [4] (setting [15]), 0.205 ± 0.027; in test [5] it was 0.543 ± 0.057; in test [6] (setting [16]) it was 0.3918 ± 0.0032. Moreover, the growth in test [6] (setting [17]) is 0.332 ± 0.016.

Consider `C[N+](C)(C)CCCCCC[N+](C)(C)C` [Hexamethonium dibromide dihydrate], for which the growth in test [1] amounted to 0.247 ± 0.0066; in test [2] (setting [7]), 0.27 ± 0.018; in test [2] (setting [8]), 0.245 ± 0.0047; in test [2] (setting [9]), 0.191 ± 0.022; in test [2] (setting [10]) it was 0.1745 ± 0.00064; in test [2] (setting [11]), 0.138 ± 0.0063. Also, the growth stood at 0.344 ± 0.048 in test [3] (setting [12]); 0.454 ± 0.015 in test [3] (setting [13]); 0.205 ± 0.014 in test [4] (setting [14]); 0.233 ± 0.042 in test [4] (setting [15]); 0.536 ± 0.007 in test [5]; 0.425 ± 0.0087 in test [6] (setting [16]). Moreover, the growth in test [6] (setting [17]) was determined as 0.384 ± 0.015.

Take `Cc1c(O)cccc1C(=O)N[C@@H](CSc1ccccc1)[C@H](O)CN1C[C@H]2CCCC[C@H]2C[C@H]1C(=O)NC(C)(C)C` [Nelfinavir mesylate]: the growth in test [1] worked out at 0.279 ± 0.06; in test [2] (setting [7]), 0.329 ± 0.0095; in test [2] (setting [8]) it was 0.284 ± 0.031; in test [2] (setting [9]), 0.323 ± 0.062; in test [2] (setting [10]), 0.148 ± 0.0082; in test [2] (setting [11]), 0.276 ± 0.041. The growth in test [3] (setting [12]) worked out at 0.215 ± 0.019; in test [3] (setting [13]), 0.275 ± 0.015; in test [4] (setting [14]), 0.197 ± 0.077; in test [4] (setting [15]), 0.23 ± 0.086; in test [5], 0.509 ± 0.09.

Regarding `CC(CN(C)C)CN1c2ccccc2CCc2ccccc21` (configuration not stated) [Trimipramine maleate salt], the growth in test [1] was 0.167 ± 0.0021; in test [2] (setting [7]), 0.204 ± 0.012; in test [2] (setting [8]), 0.3 ± 0.0057; in test [2] (setting [9]) it was 0.184 ± 0.013; in test [2] (setting [10]) it was 0.15 ± 0.0042; in test [2] (setting [11]) it was 0.156 ± 0.0021. For the same molecule, the growth in test [3] (setting [12]) came out at 0.141 ± 0.019; in test [3] (setting [13]), 0.267 ± 0.046; in test [4] (setting [14]) it was 0.195 ± 0.035; in test [4] (setting [15]), 0.219 ± 0.027; in test [5], 0.4285 ± 0.0016; in test [6] (setting [16]), 0.395 ± 0.0065. The growth in test [6] (setting [17]) worked out at 0.337 ± 0.0056.

For the molecule `COc1cc(N)c(Cl)cc1C(=O)NC1CCN(Cc2ccccc2)CC1` [Clebopride maleate], the growth in test [1] came out at 0.19 ± 0.002; in test [2] (setting [7]), 0.263 ± 0.0076; in test [2] (setting [8]) it was 0.24 ± 0.005; in test [2] (setting [9]), 0.171 ± 0.016; in test [2] (setting [10]) it was 0.132 ± 0.0034; in test [2] (setting [11]), 0.129 ± 0.0055. Besides, the growth in test [3] (setting [12]) was found to be 0.163 ± 0.016; in test [3] (setting [13]), 0.277 ± 0.036; in test [4] (setting [14]) it was 0.2 ± 0.011; in test [4] (setting [15]), 0.223 ± 0.031; in test [5], 0.474 ± 0.027; in test [6] (setting [16]), 0.397 ± 0.0065. In test [6] (setting [17]), this molecule registered a growth of 0.314 ± 0.016.

As for `O=C1[C@H]2CCCC[C@H]2C(=O)N1CCCCN1CCN(c2nsc3ccccc23)CC1` [Perospirone], the growth in test [1] was 0.131 ± 0.0041; in test [2] (setting [7]), 0.225 ± 0.0052; in test [2] (setting [8]), 0.257 ± 0.0052; in test [2] (setting [9]) it was 0.146 ± 0.0072; in test [2] (setting [10]) it was 0.103 ± 0.0012; in test [2] (setting [11]), 0.1416 ± 0.00075. Also, the growth amounted to 0.188 ± 0.026 in test [3] (setting [12]); 0.369 ± 0.015 in test [3] (setting [13]); 0.174 ± 0.013 in test [4] (setting [14]); 0.241 ± 0.037 in test [4] (setting [15]); 0.432 ± 0.016 in test [5]; 0.419 ± 0.0096 in test [6] (setting [16]). Besides, in test [6] (setting [17]), the growth is 0.29 ± 0.027.

`CN(CCCCCCCCCCN(C)C(=O)Oc1cccc([N+](C)(C)C)c1)C(=O)Oc1cccc([N+](C)(C)C)c1` [Demecarium bromide]: the growth in test [1] was 0.04127 ± 0.00031; in test [2] (setting [7]) it was 0.0415 ± 0.00053; in test [2] (setting [8]), 0.03993 ± 5.8e-05; in test [2] (setting [9]), 0.0453 ± 0.0065; in test [2] (setting [10]) it was 0.03943 ± 0.00023; in test [2] (setting [11]) it was 0.0426 ± 0.0012. The growth was 0.0473 ± 0.00079 in test [3] (setting [12]); 0.047 ± 0.0013 in test [3] (setting [13]); 0.0492 ± 0.00091 in test [4] (setting [14]); 0.0493 ± 0.0005 in test [4] (setting [15]); 0.051 ± 0.00093 in test [5]; 0.0633 ± 0.0063 in test [6] (setting [16]). This molecule also showed a growth in test [6] (setting [17]) of 0.0536 ± 0.0014.
